From PubChem BioAssay (NCI) come the findings set out here.

Compounds without any hit were thinned out: in the full panel of roughly 83,000, 20% have a hit.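 A percent growth of 40 corresponds to 60% growth inhibition; 0 means no net growth; -100 means all cells died. Active threshold: below 10.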 Active and inactive are the calls of the source.

This assay concerns HL-60(TB) leukemia. Put plainly: NCI-60 one-dose screen, 48 h (100 = growth as untreated, 0 = no growth, -100 = all killed). The settings on record: 10 µM unless noted.
Consider `COc1cc(/C=C/C(=O)c2cnn(-c3cc(=O)[nH]c4ccc(Cl)cc34)c2C)cc(OC)c1OC`, for which the growth is -23.1% (active).
Consider `CCOC(=O)/C(F)=C/C1CC1C(c1ccccc1)c1ccccc1` (stereo not given), for which the growth was -7.32% (active).
Turning to `O=C(Cn1c2c(sc1=O)[C@H]1[C@@H](O)[C@@H](O)[C@H](O)[C@@H]1CS2)N1CCOCC1`, the growth is 109% (inactive).
As to `N#Cc1c(-c2ccc(Cl)cc2)cc(-c2ccccc2)nc1OCc1ccccc1`, the growth is 77.3% (inactive).
To `COc1ccc([C@H]2C(C(=O)c3ccc(Cl)cc3)C3(N[C@@H]2c2ccccc2)C(=O)Nc2ccccc23)cc1` (stereo not given in full) belongs 29.2% (inactive); to `COc1cc(/C=C/C(=O)c2cc(OC)c(OC)c(OC)c2)ccc1Oc1nc(Nc2ccc(F)cc2)nc(N(C)C)n1`, -7.15% (active).
As for `O=C(Nc1cccc(-c2cn(-c3ccc4oc(=O)ccc4c3)nn2)c1)Nc1cc(C(F)(F)F)cc(C(F)(F)F)c1`, the growth was 34.3% (inactive).
Take `COc1ccc(NC(=O)Cn2c(/C=C/c3cccc(OC)c3)nc3ccccc3c2=O)cc1`: the growth was 94.6% (inactive).
In the case of `COc1cc(CNC(=O)C[C@H](C)CCC=C(C)C)ccc1OCc1cn(-c2cccc(C(F)(F)F)c2)nn1`, the growth is 96.3% (inactive).
Take `CN1C(=O)/C(=C\C(=O)c2cc3ccccc3oc2=O)c2ccccc21`: the growth was 79.3% (inactive).
Turning to `CCCn1c(=O)c2[nH]c(-c3ccc(OCc4nc5ccc(C#N)cc5[nH]4)cc3)nc2n(CCC)c1=O`, the growth was 95.4% (inactive).
As for `N#Cc1c(NC(=O)c2ccc(C(F)(F)F)cc2)sc2c1CCC(=O)C2`, the figure is 7.73% (active); as for `O=c1oc2ccc(Br)cc2cc1C1=CSc2nc3sc4c(c3c(=O)n2N=C1)CCCC4`, 45.4% (inactive).
As for `COc1cc2c(cc1OC)CN(CCCCOc1cc(O)c3c(=O)cc(-c4ccccc4)oc3c1)CC2`, the figure is 7.79% (active); as for `CC[C@@]12CC(C(=O)OC)=C3Nc4cc5c(cc4[C@@]34CCN(C[C@H]3O[C@H]31)[C@@H]24)[C@@H]1[C@H](O5)[C@@H](O)[C@@]2(CC)CC(C(=O)OC)=C3Nc4cc(O)ccc4[C@@]34CCN1[C@@H]24`, -39.1% (active); as for `CN(C)c1ccc(/C=C/c2nc3ccccc3c(=O)n2CC(=O)Nc2ccccc2)cc1`, 91.8% (inactive).
As for `O=C(CN1CCN(c2ncnc3c2cnn3-c2ccccc2)CC1)Nc1ccc(Cl)cc1`, the growth was 58.6% (inactive).
Take `COc1cc2oc(-c3cccc(C(=O)Nc4ccc(Cl)cc4)c3)cc(=O)c2c(OCCNC(=O)[C@@H](N)CCC(=O)O)c1OC`: the growth was 81.6% (inactive).
Turning to `COc1ccc(C(=O)C[n+]2cccc3c4ccccc4ccc32)cc1`, the growth is 22% (inactive).
As for `N/C(=N\c1nc2ccccc2s1)NC(=O)Nc1c(Cl)cccc1Cl`, the figure is 17.9% (inactive).
With `CN1CCN(c2ccc(C(=O)/C=C/c3cc(C(F)(F)F)ccc3Cl)cc2)CC1`, the growth is -29.3% (active).
As for `COc1cc(/C=C/C(=O)c2ccc(NC(=O)CN3C(=O)NC(C)(c4ccccc4)C3=O)cc2)cc(OC)c1OC` (stereo not given), the growth is -11.5% (active).
To `Clc1ccc(-c2nc3ccc(-c4nnc(SCc5ccccc5)o4)cc3[nH]2)cc1` belongs 51.8% (inactive).
For the molecule `N#Cc1c(-c2ccc(F)cc2)nc(SCc2ccc(F)cc2)nc1N1CCNCC1`, the growth was -7.81% (active).
As for `O=C(COc1ccc(NC(=O)Nc2ccc(Cl)c(Cl)c2)cc1)N=Nc1c(O)[nH]c2ccc(Br)cc12`, the figure is -27.2% (active); as for `COc1cc2oc(-c3cccc(C(=O)Nc4cccc([N+](=O)[O-])c4)c3)cc(=O)c2c(OC)c1OC`, 101% (inactive).
As for `CN(C)c1nc(NCCNS(=O)(=O)c2ccc(C(=O)/C=C/c3ccc(Cl)cc3)cc2)nc(Nc2ccc(F)cc2)n1`, the figure is -42.7% (active); as for `CCOc1ccc(-c2c(C#N)c(-c3ccc(Cl)cc3)nc3n[nH]c(-c4ccc(Cl)cc4)c23)cc1OC`, 4.06% (active).
As for `CC1(C)CC[C@]2(C(=O)O)CC[C@]3(C)C(=CCC4[C@@]5(C)C[C@@H](O)[C@@H]6OC(c7cccc(F)c7)OC[C@@]6(C)C5CC[C@]43C)C2C1` (stereo not given in full), the figure is 9.5% (active).
Consider `COc1ccc(NC(=O)Nc2ccc(OCc3ccc(F)cc3)cc2)cc1`, for which the growth is 83.1% (inactive).
`COc1cc2c(cc1OC)/C(=C\c1sc(Nc3ccc(O)cc3)nc1O)C(C(=O)O)=N2`: the growth was -17.5% (active).
For `Cc1ccc(-c2nc(C#N)c(S(=O)(=O)N3CCN(S(=O)(=O)c4ccc(Cl)cc4)CC3)o2)cc1`, the growth is 79.9% (inactive).
With `COc1cc2c(c(OC)c1OC)C(=O)CC(c1cccc(NC(=O)c3cc([N+](=O)[O-])ccc3Cl)c1)O2` (stereo not given), the growth was 34.1% (inactive).
As for `O=C(CSc1nnc(-c2ccc(-c3nc4ccc(Cl)cc4[nH]3)cc2)o1)Nc1ccc(Br)cc1`, the figure is 29.7% (inactive); as for `COc1ccc(-c2cc(-c3cc(C(=O)c4ccc(Br)cc4)n4ccc(C)cc34)nc(N)c2C#N)cc1`, 96.6% (inactive).
For the molecule `COc1ccc(CCC2NCCc3c(Br)c4c(c(OC)c32)OCO4)cc1` (stereo not given), the growth is -11.6% (active).
Take `O=C1Nc2ccc(Cl)cc2/C1=C/c1cccc(OCc2ccccn2)c1`: the growth was -25% (active).
To `Cc1ccc(S(=O)(=O)c2nc(S(=O)(=O)c3ccc(C)cc3)c(Cl)s2)cc1` belongs 15.9% (inactive).
With `CC(C)c1ccc(C(=O)Nc2sc3c(c2C(N)=O)CCC(=O)C3=O)cc1`, the growth was 96.9% (inactive).
With `COc1ccc2[nH]c(=O)c(CSc3ccccc3Nc3nccc(-c4ccc(C(F)(F)F)cc4)n3)cc2c1`, the growth was 1.94% (active).
